In the supplement of paper PMC11219838:
Unmarked numbers belong to inactive results.

Each compound was assayed on Caenorhabditis elegans L1 (N2) (assay: survival and reproduction score of C. elegans L1 (0: 0-10 living worms, 1: 11-20, 2: 21-50, 3: >50, 4: overgrown) (score 0-4); higher = more worms, less nematicidal, active = 1 or less; extreme values may be limits of the assay). Conditions: 60 µM; 6 days; temperature: 20 °C.
Summary of the method: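 In liquid NGM with E. coli HB101, approximately 20 synchronized C. elegans N2 L1s per 96-well well were exposed to compound at 60 µM final (0.6% v/v DMSO) for 6 days at 20 °C with shaking at 200 rpm in sealed plates. Survival and reproduction were judged under a dissection microscope as an ordinal rating of living worms per well. Ratings went from 0 (0–10 worms) to 4 (overgrown, starved) and were averaged over two biological replicates.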
With `Cc1cccc(OCc2nc(-c3ccc(-n4cccc4)cc3)no2)c1` the “survival and reproduction score” value was 4. For `O=C(CSc1nnc(-c2ccccc2)o1)Nc1cc(C(F)(F)F)ccc1Cl`, the “survival and reproduction score” value was 4. In the case of `CCOc1ccccc1-c1nc(-c2cccc(C)c2)no1`, the “survival and reproduction score” value is reported as 4. For `O=C(CSc1nnc(-c2ccc(Cl)cc2)o1)c1ccccc1`, the “survival and reproduction score” value was 4. In the case of `Cc1ccc(-c2noc(COc3ccc(C)cc3C)n2)cc1`, the “survival and reproduction score” value is reported as 4. `COc1cccc(-c2noc(COc3ccc(Br)cc3)n2)c1` was tested, and the “survival and reproduction score” value was 4. With `O=C(c1ccccc1-c1nc(-c2ccccc2Cl)no1)N1CCCC1` the “survival and reproduction score” value was 4. `Cc1ccccc1CSc1nnc(-c2ccco2)o1` was tested, and the “survival and reproduction score” value was 0 (active). With `CCC(=O)Nc1ccccc1-c1nc(-c2ccncc2)no1` the “survival and reproduction score” value was 1 (active). In the case of `CCOc1ccccc1NC(=O)CSc1nnc(-c2ccco2)o1`, the “survival and reproduction score” value is reported as 4. For `Cc1cccc(OCc2nc(-c3ccncc3)no2)c1C`, the “survival and reproduction score” value was 4. `c1ccc(-c2noc(COc3ccc4c(c3)CCCC4)n2)cc1` was tested, and the “survival and reproduction score” value was 4. For `COC(=O)c1ccc(CSc2nnc(-c3ccncc3)o2)cc1`, the “survival and reproduction score” value was 4. `CCSc1nnc(-c2ccc(Cl)cc2)o1` was tested, and the “survival and reproduction score” value was 0 (active). In the case of `c1ccc(-c2nc(C3CCCCC3)no2)cc1`, the “survival and reproduction score” value is reported as 0 (active). For `Cc1ccc(-c2nc(-c3cccnc3)no2)c(C)c1`, the “survival and reproduction score” value was 0 (active). For `O=C(CSc1nnc(-c2ccc(Cl)cc2Cl)o1)N1CCCCC1`, the “survival and reproduction score” value was 4. With `Cc1ccc(-c2noc(-c3ccccc3OCC(N)=O)n2)cc1` the “survival and reproduction score” value was 4. In the case of `CCCSc1nnc(-c2ccc(Cl)cc2Cl)o1`, the “survival and reproduction score” value is reported as 0 (active). In the case of `CC(Sc1nnc(-c2ccco2)o1)C(=O)NC(c1ccccc1)c1ccccc1` (stereo not drawn), the “survival and reproduction score” value is reported as 4. `CCNC(=O)c1ccccc1-c1nc(-c2ccc(OC)cc2)no1` was tested, and the “survival and reproduction score” value was 4. With `COc1ccc(-c2nnc(SCC(=O)Nc3ccc(Br)c(C)c3)o2)cc1` the “survival and reproduction score” value was 4. In the case of `COc1ccc(Cl)cc1-c1noc(-c2ccccc2)n1`, the “survival and reproduction score” value is reported as 1 (active). In the case of `O=C(Nc1ccccc1-c1nc(-c2cccnc2)no1)c1cc2ccccc2o1`, the “survival and reproduction score” value is reported as 4. In the case of `COc1ccccc1-c1nc(-c2ccc(Br)cc2)no1`, the “survival and reproduction score” value is reported as 4. For `Cc1ccc(-c2nnc(SCC(=O)Nc3ccc(Br)c(C)c3C)o2)cc1`, the “survival and reproduction score” value was 4. For `O=C(CSc1nnc(-c2ccc(Br)cc2)o1)Nc1nccs1`, the “survival and reproduction score” value was 4. For `Cc1ccc(OCc2nc(-c3ccc(Br)o3)no2)cc1C`, the “survival and reproduction score” value was 4. `O=S(=O)(CCC(F)=C(F)F)c1ncc(Cl)s1` [fluensulfone] was tested, and the “survival and reproduction score” value was 4. For `CCC(=O)Nc1ccccc1-c1nc(-c2cccnc2)no1`, the “survival and reproduction score” value was 4. With `FC(F)(F)c1cccc(-c2noc(-c3ccccc3Cl)n2)c1` the “survival and reproduction score” value was 3. In the case of `Cc1ccc(C(=O)CSc2nnc(-c3ccco3)o2)o1`, the “survival and reproduction score” value is reported as 4. `CCc1ccc(OCc2nc(-c3ccc(C)cc3)no2)cc1` was tested, and the “survival and reproduction score” value was 2. In the case of `CC(C)c1ccc(OCc2nc(-c3ccccn3)no2)cc1`, the “survival and reproduction score” value is reported as 4. With `Cc1ccc(C)c(-c2nc(-c3ccncc3)no2)c1` the “survival and reproduction score” value was 0 (active). In the case of `CCOC(=O)c1c(NC(=O)CSc2nnc(-c3ccccc3OCC)o2)sc(C(C)=O)c1C`, the “survival and reproduction score” value is reported as 4. For `N#Cc1ccccc1CSc1nnc(-c2ccncc2)o1`, the “survival and reproduction score” value was 4. In the case of `Clc1ccc(OCc2nc(-c3cccs3)no2)cc1`, the “survival and reproduction score” value is reported as 2.5.
